# Assay outcomes as filed in PubChem.
# A selection: hits, their analogues and other compounds. The true share with any hit is near 6.1%.
# ATXN2 expr inh: reduces ATXN2 reporter expression in HEK-293 cells | Potency, µM (doses to about 57 µM), for the others: at the top dose activity change, negative = inhibition, most hits filed as inhibitors | 360,000 compounds, 0.72% hits | HEK-293 ATXN2-luciferase reporter, luminescence, 24 h; also: % is scaled to controls: 0 for no effect and ±100 for the full control effect; nearly all actives have a fitted effect of over 55% in size
#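 ATXN2-luciferase reporter cells (luciferase flanked by upstream and downstream ATXN2 gene portions) were treated 24 h at 37 °C with compounds at up to 57 uM. SteadyGlo luminescence gave expression; GF-AFC fluorescence gave viability.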
# Gal4-VP16 FLuc: Gal4-VP16 reporter inhibition counter-screen; Potency, µM (highest dose often 53.6 µM), for the others: at the highest dose activity, negative = inhibition, usual class: inhibitors; Drosophila S2 Gal4-VP16 UAS-luciferase, luminescence, 20 h; AID 2546; 310,000 compounds, 3.5% hits;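 also: Gal4-VP16 expression switched on by copper sulfate through the metallothionein promoter; % is scaled to controls: 0 for no effect and ±100 for the full control effect; nearly all actives have a fitted effect of over 50% in size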
# S2 tox: viability counter-screen for ATXN expression inhibitors. S2 cells (HEK-293 line with an ATXN2-luciferase reporter) viability, CellTiter-Fluor protease fluorescence, 24 h. 400,000 compounds, 0.49% hits. Potency, µM (doses to about 56.7 µM), actives largely listed as cytotoxic; also: nearly all actives have a fitted effect of over 40% in size
# HepG2 viability: counter-screen for TGF-b inhibitors: cytotoxicity in HepG2 cells | 410,000 compounds, 0.76% hits | HepG2 CAGA-GFP viability, ATP luminescence, 18 h | Potency, µM (doses to about 46.1 µM), without a hit: top-dose activity change, negative = cytotoxicity, hits mostly cytotoxic | AID 588856
#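 HepG2 CAGA-GFP cells (1000/well, DMEM with 1% FBS) received compound, then TGF-beta at 500 pg/mL final, and were incubated 18 hours at 37 degrees C. Viability was read by CellTiter-Glo luminescence. Media-only wells were set as complete cell-killing and DMSO as no toxicity.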
# RORgamma inh: blocks mouse ROR gamma transcriptional activity | Potency, µM (series often up to 53.6 µM), for inactives: at the top dose activity change, negative = inhibition, usual class: inhibitors | Drosophila S2 Gal4-RORgamma UAS-luciferase reporter, 20 h | 310,000 compounds, 5.4% hits | P51450; also: % is scaled to controls: 0 for no effect and ±100 for the full control effect; nearly all actives have a fitted effect of over 60% in size
# Target sequence (P51450 whole entry, looked up, the tested form may be a part): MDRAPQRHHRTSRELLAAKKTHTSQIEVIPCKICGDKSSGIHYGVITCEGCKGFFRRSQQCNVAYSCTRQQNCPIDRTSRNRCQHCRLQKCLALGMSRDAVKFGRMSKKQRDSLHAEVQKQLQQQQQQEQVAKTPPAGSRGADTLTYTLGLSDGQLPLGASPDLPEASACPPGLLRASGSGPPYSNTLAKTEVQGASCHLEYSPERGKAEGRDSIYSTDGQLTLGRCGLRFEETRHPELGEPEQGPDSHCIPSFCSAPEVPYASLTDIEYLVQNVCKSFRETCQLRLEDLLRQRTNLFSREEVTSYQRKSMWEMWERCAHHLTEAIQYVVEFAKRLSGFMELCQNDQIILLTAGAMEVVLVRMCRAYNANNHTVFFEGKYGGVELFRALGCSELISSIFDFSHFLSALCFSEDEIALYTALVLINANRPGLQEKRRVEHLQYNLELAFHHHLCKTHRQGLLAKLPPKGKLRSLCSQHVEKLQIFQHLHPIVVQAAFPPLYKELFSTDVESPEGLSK
#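 A Gal4/UAS one-hybrid system in insect cells: metallothionein-promoter Gal4–ROR gamma fusion plus Photinus luciferase reporter. Copper sulfate 700 uM final, 20 hr ambient incubation, luminescent detection after 10 min with reagent.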
# TGFb SMAD3 inh: blocks TGF-b signaling | HepG2 CAGA-GFP TGF-b/SMAD3 reporter, GFP fluorescence, 18 h; TGF-beta stimulated, 500 pg/mL final | AID 588855 | Potency, µM (highest dose often 46.1 µM), inactives show top-dose activity, negative = inhibition, actives largely listed as inhibitors | 410,000 compounds, 1.2% hits; also: % is scaled to controls: 0 for no effect and ±100 for the full control effect; nearly all actives have a fitted effect of over 65% in size
#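 Inhibition of TGF-beta-driven CAGA-GFP reporter expression in HEPG2 cells is measured by cellular GFP fluorescence after 18 h stimulation with 500 pg/mL recombinant TGF-beta in 1% FBS medium at 37 degrees C.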
# The depositor's hits bear a star; i = inactive; ? = inconclusive; . = no result shown; ! = not active in a repeat; [ ] = another dose, or the depositor's remark. Calls follow the shape of the dose curve; as a rule, active = well fitted curve in the direction sought with a large enough effect; inconclusive = small, poorly fitted or top-dose-only effect, or another doubt; inactive = no such curve, though single readings can be large; an effect the other way counts as inactive or inconclusive. Potency is read from the fitted curve at half-maximal effect.
SMILES,ATXN2 expr inh,Gal4-VP16 FLuc,S2 tox,HepG2 viability,RORgamma inh,TGFb SMAD3 inh
Cc1cc(C)n(-c2nc(N(c3ccccc3)c3ccccc3)nc(-n3nc(C)cc3C)n2)n1,10µM*,5.62µM*,8.91µM*,4.8%,5.62µM*,?
CCOc1ccccc1Nc1nc(-c2sc(C)nc2C)cs1,-4.8%,?,i,-18.0%,8.91µM*,6.3%
NCC/C=C1/c2ccccc2CSc2ccccc21,-30.1%,-6.1%,i,15.8µM*,-19.7%,?
O=C(NC(=S)Nc1cccc([N+](=O)[O-])c1)c1ccccc1,.,-5.8%,i,-18.3%,?,?
CNC(=S)N1N=C(c2ccc(C)cc2)CC1c1ccc(Cl)cc1 (centres undefined),-7.2%,-1.7%,i,-22.8%,12.6µM*,-6.7%
Cc1ccc(NC(=S)N2CCC(c3nc4ccccc4s3)CC2)cc1C,-10.8%,11.2µM*,i,-8.0%,4.47µM*,?
Cc1cc(C)nc(-n2nc(C)cc2NC(=O)CNC(C)c2ccccc2)n1 (centres undefined),-2.7%,-26.6%,i,4.5%,1.58µM*,-2.1%
COc1ccc([C@@H]2CC(=O)c3c(O)cc(O)cc3O2)cc1O,61.2%,?,i,17.9%,18.3%,0.9%
Cc1cc(-c2ccccc2)nc(N/N=C/c2ccccc2)n1,?,?,i,-45.9%,14.1µM*,?
CCOC(=O)C1CCN(C(=O)COC(=O)c2ccc([N+](=O)[O-])o2)CC1,-10.8%,.,i,12.6µM*,.,17.8µM*
CC(C)(C)C(=O)/C=c1\[nH]c(=O)/c(=C\c2ccccc2F)s1,-4.6%,-22.5%,?,-17.5%,?,-12.7%
CCNc1cc(NC2CCC(O)CC2)nc(Nc2ccc3c(ccn3Cc3ccccc3)c2)n1 (centres undefined),-18.6%,.,.,.,.,.
COc1cccc(Cn2c(SCC(=O)N3CCN(c4ccc(F)cc4)CC3)nc3ccccc32)c1,2.8%,.,i,-46.8%,.,-5.4%
O=C(NCCC1CCCCN1S(=O)(=O)c1ccc(F)cc1)C(=O)NCc1cccnc1 (centres undefined),-3.9%,.,i,-9.0%,.,-2.0%
C/C(=N/Nc1ccnc2cc(Cl)ccc12)c1ccc(O)cc1,-34.4%,.,?,-97.3%,.,?
Cc1ccc(NC(=S)NNc2ncc(C(F)(F)F)cc2Cl)c(C)c1,-30.6%,?,i,-31.9%,10µM*,?
COc1ccc(C(=O)Nc2ccccc2C(=O)OCc2cc(=O)n3c4c(sc3n2)CCCC4)cc1,.,.,.,-25.7%,.,-12.9%
Cc1cc2nc3n(c2cc1C)CCCN3,.,-10.0%,i,-19.3%,1.58µM*,-0.9%
CCNC(=O)N1CCC(c2nc3ccccc3s2)CC1,15.1%,-10.1%,i,-7.2%,23.8%,-5.7%
CCCCOc1ccc(C(=O)CCN2CCCCC2)cc1,?,14.1µM*,i,-80.7%,?,?
COc1ccc(-n2cc(-c3ccccc3)c3c(Nc4ccc(OC)c(OC)c4)ncnc32)cc1,.,.,.,-29.1%,.,-5.7%
O=Cc1ccc(-c2nc3ccccc3s2)o1,0.9%,7.94µM*,i,-3.5%,4.47µM*,14.4%
COc1ccc2nc(NC(=O)c3nc(S(=O)(=O)Cc4ccccc4F)ncc3Cl)sc2c1,.,.,.,-98.6%,.,?
CC(=O)Nc1ccccc1OCc1nnc(-c2ccccc2Cl)o1,8.9%,-0.1%,i,-2.2%,-8.5%,13.0%
O=C(CCCCCCCC(=O)c1ccccc1)c1ccccc1,-7.9%,7.9%,i,1.7%,9.4%,-7.0%
SMILES,ATXN2 expr inh,Gal4-VP16 FLuc,S2 tox,HepG2 viability,RORgamma inh,TGFb SMAD3 inh
CC(C)=CCC/C(C)=C/CNC(=O)C[C@H]1C[C@H](C(=O)N(C(C)C)C(C)C)[C@@]2(C)c3[nH]c4ccc(Cl)cc4c3CCN2C1=O,2.6%,.,i,-4.2%,.,-23.0%
COC(=O)c1ccc2c(=O)n(CCCCCC(=O)NC(C)C)c(=O)[nH]c2c1,-21.7%,3.5%,i,-22.9%,6.1%,25.1µM*!
O=Nc1c(O)n(Cc2ccc(Cl)cc2)c2ccccc12,-16.0%,11.2µM*,i,-57.3%,?,-14.7%
COc1ccc(-n2nnnc2S(=O)(=O)CC(=O)N2CCCCC2)cc1,12.6µM*,4.47µM*,10µM*,12.6µM*,2.82µM*,?
O=C1NC(=S)S/C1=C\C=C\c1ccc([N+](=O)[O-])o1,?,4.47µM*,8.91µM*,-105.4%,5.62µM*,2.24µM*
CCC(C(=O)NNC(=O)c1cnccn1)c1ccccc1 (centres undefined),-21.2%,15.8µM*,i,-35.8%,11.2µM*,-20.6%
COc1cc(Cl)c(NC2=CC(=O)C(=O)c3ccccc32)c(OC)c1,?,.,25.1µM*,3.55µM*,.,5.01µM*
COc1ccccc1NC(=O)CC(=O)CSc1nnc(-c2ccc(C)cc2)n1-c1ccccc1,9.6%,10µM*,i,5.7%,7.08µM*,-6.9%
Cc1ccc(N2CCn3c2nc2c3c(=O)n(CCCc3ccccc3)c(=O)n2C)cc1,.,.,.,-14.8%,.,-3.4%
CCOC(=O)CSc1nc2c(sc3ccc([N+](=O)[O-])cc32)c(=O)n1Cc1ccco1,-27.7%,5.62µM*,i,3.3%,8.91µM*,-4.4%
COc1ccc(Nc2cc(C)nc3ncnn23)cc1,-29.2%,.,i,11.2%,.,-0.7%
CC(C)Cc1ccc(C(C)C(=O)OCc2ccccn2)cc1 (centres undefined),2.2%,.,i,.,.,.
Cc1ccc(-c2cc3c(N=O)c4ccccc4c-3n[nH]2)cc1,-20.0%[11.3 µM],?,i,14.7%,10µM*,0.1%
CC(C)Oc1cccc(C(=O)NC(=S)Nc2ccc(N3CCN(C)CC3)cc2)c1,.,?,?,-11.8%,5.62µM*,7.4%
CN(C)S(=O)(=O)Nc1ccc(-c2cn3ccsc3n2)cc1,24.7%,.,i,-16.5%,.,6.4%
